From the supplement of paper PMC8728848
Shown is part of a subset that was picked to be rich in the strongest signals.

Experiments:
Assay in all cases: glycan array binding signal (z-score within array); higher = stronger binding
Settings in all cases: glycan notation: IUPAC condensed, linker removed
[1] = molecular target: Gal3S(b1-4)Glc
Method in brief: (§1)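 Arrays were curated from the Consortium for Functional Glycomics database, 3228 in total, and kept only where the protein sequence was available. Binding is expressed as a within-array Z-score. This score was averaged across arrays of the same protein sequence at different concentrations or buffers and across linkers, and negative values can be read as non-binding.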

[2] = molecular target: Gal3S(b1-4)GlcNAc
Method in brief: as §1

[3] = molecular target: Gal3S(b1-4)[Fuc(a1-3)]Glc6S
Method in brief: as §1

[4] = molecular target: Gal4S(b1-4)GlcNAc
Method in brief: as §1

[5] = molecular target: Gal6S(b1-4)Glc6S
Method in brief: as §1

[6] = molecular target: GalNAc(b1-3)Gal
Method in brief: as §1

[7] = molecular target: GalNAc(b1-3)Gal(a1-4)Gal(b1-4)GlcNAc(b1-3)Gal(b1-4)Glc
Method in brief: as §1

[8] = molecular target: GalNAc3S(b1-4)GlcNAc3S
Method in brief: as §1

[9] = molecular target: GalNAc4S6S(b1-4)GlcNAc
Method in brief: as §1

[10] = molecular target: Glc(a1-6)Glc(a1-6)Glc
Method in brief: as §1

[11] = molecular target: GlcA(b1-3)GlcNAc
Method in brief: as §1

[12] = molecular target: GlcNAc(b1-2)[GlcNAc(b1-4)]Man(a1-3)[GlcNAc(b1-4)][GlcNAc(b1-2)[GlcNAc(b1-6)]Man(a1-6)]Man(b1-4)GlcNAc(b1-4)[Fuc(a1-6)]GlcNAc
Method in brief: as §1

[13] = molecular target: GlcNAc(b1-3)Gal(b1-4)GlcNAc
Method in brief: as §1

[14] = molecular target: GlcNAc(b1-3)Gal(b1-4)GlcNAc(b1-3)Gal(b1-4)GlcNAc(b1-2)Man(a1-3)[GlcNAc(b1-3)Gal(b1-4)GlcNAc(b1-3)Gal(b1-4)GlcNAc(b1-2)Man(a1-6)]Man(b1-4)GlcNAc(b1-4)[Fuc(a1-6)]GlcNAc
Method in brief: as §1

[15] = molecular target: Man(a1-2)Man(a1-3)Man
Method in brief: as §1

[16] = molecular target: Neu5Ac(a2-3)Gal(b1-4)GlcNAc
Method in brief: as §1

[17] = molecular target: Neu5Ac(a2-3)Gal(b1-4)GlcNAc(b1-2)[Neu5Ac(a2-3)Gal(b1-4)GlcNAc(b1-6)]Man(a1-6)[Neu5Ac(a2-3)Gal(b1-4)GlcNAc(b1-2)Man(a1-3)]Man(b1-4)GlcNAc(b1-4)GlcNAc
Method in brief: as §1

[18] = molecular target: Neu5Ac(a2-3)Gal(b1-4)GlcNAc(b1-2)[Neu5Ac(a2-3)Gal(b1-4)GlcNAc(b1-6)]Man(a1-6)[Neu5Ac(a2-3)Gal(b1-4)GlcNAc(b1-2)Man(a1-3)][GlcNAc(b1-4)]Man(b1-4)GlcNAc(b1-4)GlcNAc
Method in brief: as §1

[19] = molecular target: Neu5Ac(a2-3)Gal(b1-4)GlcNAc(b1-3)Gal(b1-4)GlcNAc(b1-2)Man(a1-3)[Neu5Ac(a2-3)Gal(b1-4)GlcNAc(b1-3)Gal(b1-4)GlcNAc(b1-2)Man(a1-6)]Man(b1-4)GlcNAc(b1-4)GlcNAc
Method in brief: as §1

[20] = molecular target: Neu5Ac(a2-3)Gal(b1-4)GlcNAc(b1-6)GalNAc
Method in brief: as §1

[21] = molecular target: Neu5Ac(a2-3)Gal(b1-4)[Fuc(a1-3)]GlcNAc(b1-6)[Gal(b1-3)]GalNAc
Method in brief: as §1

[22] = molecular target: Neu5Ac(a2-3)[Neu5Ac(a2-6)]GalNAc
Method in brief: as §1

[23] = molecular target: Neu5Ac(a2-6)Gal(b1-4)Glc
Method in brief: as §1

[24] = molecular target: Neu5Ac(a2-6)Gal(b1-4)GlcNAc(b1-2)Man(a1-3)[GlcNAc(b1-4)][Neu5Ac(a2-6)Gal(b1-4)GlcNAc(b1-2)Man(a1-6)]Man(b1-4)GlcNAc(b1-4)GlcNAc
Method in brief: as §1

[25] = molecular target: Neu5Ac(a2-6)Gal(b1-4)GlcNAc(b1-2)Man(a1-3)[Neu5Ac(a2-6)Gal(b1-4)GlcNAc(b1-2)Man(a1-6)]Man(b1-4)GlcNAc(b1-4)GlcNAc
Method in brief: as §1

[26] = molecular target: Neu5Ac(a2-6)Gal(b1-4)GlcNAc(b1-2)Man(a1-6)Man(b1-4)GlcNAc(b1-4)GlcNAc
Method in brief: as §1

[27] = molecular target: Neu5Ac(a2-6)Gal(b1-4)GlcNAc(b1-2)Man(a1-6)[Gal(b1-4)GlcNAc(b1-2)Man(a1-3)]Man(b1-4)GlcNAc(b1-4)GlcNAc
Method in brief: as §1

[28] = molecular target: Neu5Ac(a2-6)Gal(b1-4)GlcNAc(b1-2)Man(a1-6)[GlcNAc(b1-2)Man(a1-3)]Man(b1-4)GlcNAc(b1-4)GlcNAc
Method in brief: as §1

[29] = molecular target: Neu5Ac(a2-6)Gal(b1-4)GlcNAc(b1-3)Gal(b1-4)GlcNAc(b1-6)[Gal(b1-3)]GalNAc
Method in brief: as §1

[30] = molecular target: Neu5Ac(a2-6)GlcNAc(b1-4)GlcNAc(b1-4)GlcNAc
Method in brief: as §1

[31] = molecular target: Neu5Ac(a2-8)Neu5Ac(a2-3)Gal(b1-4)GlcNAc
Method in brief: as §1

[32] = molecular target: Neu5Ac(a2-8)Neu5Ac(a2-3)[GalNAc(b1-4)]Gal(b1-4)Glc
Method in brief: as §1

[33] = molecular target: Neu5Gc(a2-3)Gal(b1-4)GlcNAc(b1-3)Gal(b1-4)GlcNAc(b1-2)Man(a1-3)[Neu5Gc(a2-3)Gal(b1-4)GlcNAc(b1-3)Gal(b1-4)GlcNAc(b1-2)Man(a1-6)]Man(b1-4)GlcNAc(b1-4)GlcNAc
Method in brief: as §1

B1: FimA-N2 (Actinomyces oris) (protein)
chain: MHHHHHHSSGVDLGTENLYFQSNAWIYDVNVYPKNEAIDVDKTIQAQKLNGYGVGSLIKFPVESTAPTLDAKSFYKYFQLKDTLDERLSEVTATDVSLEGTPLQPTDYKVETKQQTVTVTFTAEGLKKIKAAPGKKVSAVFQGKVTKAGNGAITNRAQVISDTLYAEQPPTPETPPTDPENPPTSDEVISRWGDLSIKKVDTHQQGQTKA
glycan array binding signal (z-score) [1]: 0.216 | glycan array binding signal (z-score) [2]: 2.69 | glycan array binding signal (z-score) [3]: 3.08 | glycan array binding signal (z-score) [4]: 3.9 | glycan array binding signal (z-score) [5]: -0.257 | glycan array binding signal (z-score) [6]: 2.41 | glycan array binding signal (z-score) [7]: 1.53 | glycan array binding signal (z-score) [8]: 0.248 | glycan array binding signal (z-score) [9]: -0.331 | glycan array binding signal (z-score) [10]: -0.88 | glycan array binding signal (z-score) [11]: 0.654 | glycan array binding signal (z-score) [12]: -0.355 | glycan array binding signal (z-score) [13]: 0.299 | glycan array binding signal (z-score) [14]: -0.07 | glycan array binding signal (z-score) [15]: 0.075 | glycan array binding signal (z-score) [16]: -0.301 | glycan array binding signal (z-score) [17]: -0.853 | glycan array binding signal (z-score) [18]: -0.874 | glycan array binding signal (z-score) [19]: -0.355 | glycan array binding signal (z-score) [20]: 1.38 | glycan array binding signal (z-score) [21]: 1.73 | glycan array binding signal (z-score) [22]: -1.07 | glycan array binding signal (z-score) [23]: 0.148 | glycan array binding signal (z-score) [24]: -1.7 | glycan array binding signal (z-score) [25]: 0.297 | glycan array binding signal (z-score) [26]: -0.759 | glycan array binding signal (z-score) [27]: -1.01 | glycan array binding signal (z-score) [28]: 0.589 | glycan array binding signal (z-score) [29]: -0.597 | glycan array binding signal (z-score) [30]: 0.675 | glycan array binding signal (z-score) [31]: -0.815 | glycan array binding signal (z-score) [32]: -1.37 | glycan array binding signal (z-score) [33]: -0.144
